# Assay results: the supplement of paper PMC6555819
# Experiments:
# Experiment in all cases: PBM binding z-score (relative to random genomic background probes); higher = stronger binding; sequences stand for … in GC…GCGATTGACAGCGTAGAATGAAGG
# [1] = tested on: RARb homodimer (NR concentration 270 nM)
# Procedure, shortened: (§1)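 Ligand-free nuclear receptor dimers were applied to custom Agilent 4×180K protein-binding microarrays whose double-stranded probes carried direct-repeat seeds, single-nucleotide variants, half-site ablations and random human genomic background sequences in 34-nt variable regions. Incubation lasted 1 h. Binding z-scores were computed against the random background probes from regression-normalized fluorescence.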
# [2] = tested on: RARg:RXRa (NR concentration 270 nM, RXRa partner concentration 90 nM)
# Procedure, shortened: as §1
# [3] = tested on: RARg homodimer (NR concentration 270 nM)
# Procedure, shortened: as §1
# [4] = tested on: RXRa DBDmut IVT, anti-RXR (DBD mutation: RXRa K156A/R161A, NR concentration 90 nM)
# Procedure, shortened: as §1
# [5] = tested on: RXRa homodimer (NR concentration 180 nM)
# Procedure, shortened: as §1
# [6] = tested on: THRa:RXRa (NR concentration 90 nM, RXRa partner concentration 90 nM)
# Procedure, shortened: as §1
# [7] = tested on: THRa homodimer (NR concentration 90 nM)
# Procedure, shortened: as §1
# [8] = tested on: VDR homodimer (NR concentration 270 nM)
# Procedure, shortened: as §1
Sequence,PBM binding z-score [1],PBM binding z-score [2],PBM binding z-score [3],PBM binding z-score [4],PBM binding z-score [5],PBM binding z-score [6],PBM binding z-score [7],PBM binding z-score [8]
AGTCAAAGTTCAGGACGAGGTAACGTAGAGCACG,3.39,4.8,4.77,2.61,3.06,4.07,1.71,2.15
CCGACTGGGGCATAAGGTTACCGTAAGCCAGCCC,1.83,2.05,1.06,-0.367,1.34,2.26,1.13,-0.402
TTACCAAGGTGAAAGGTCGTTGACGCACGCCTTG,2.87,4.52,2.25,0.212,6.19,3.34,0.822,1.41
GCTAGCAGGCCGTTTGGGTCACTCAATGACGGGC,1.43,0.678,0.649,-0.318,0.67,1.61,0.166,0.089
GCAGACAGGTGAAACGCAGGTAAATCAGGGTGGC,0.00843,0.816,-0.0582,-0.477,0.544,1.23,-0.537,-0.336
TCTAATTGGTCACGGAGGTCACACACGACGGGTA,4.68,5.01,5.18,1.55,5.28,3.73,2.75,3.23
ACTTACGGGTCACCGAGGTTATAGCACGCGTATA,4.01,6.34,5.96,2.78,7.33,4.24,1.45,4.59
CCGAGTGGGGCAAGGTTACCATAACGCACAGCCA,1.3,1.07,1.2,-0.421,1.3,1.53,0.265,0.121
CAAACTAGGGCAAGGTCAAAGTCGGTTTGTGCCA,4.09,4.67,4.49,2.41,4.63,3.75,2.34,3.52
CCTTACGGGTCACTCCAGCTTATAGCATCGGAGT,2.64,4.1,4.22,1.69,3.9,2.22,-0.158,0.747
TCTATTAGTTGAAGGGCAACCGTCGAGTCCGTTT,1.41,0.513,0.573,1.63,0.558,0.234,0.122,1.61
TCTTGTAGATCAGGCAGGTTAAGAAAGCCTGAGT,-0.0605,-0.161,-0.489,0.355,0.102,0.149,-0.429,0.00584
TCTCGGAGGACACGACGGTCAGAGCTTTCCAGAG,1.53,0.617,1.65,0.193,0.0986,1.33,0.161,-0.222
TAGCCTAGGTCATTGGGGCAGTATAGTACGCATC,3.31,3.93,4.23,1.67,2.99,2.96,1.28,1.8
TCTAGTTGGTCAAAGGTCACATACTCGAAATGCG,5.18,6.93,6.01,1.65,7.86,3.89,1.76,2.75
ACTAGTTGGTCAGCTGAGGTGACACACAATTCGG,1.74,1.34,1.29,-0.108,0.902,4.41,2.03,0.149
AATACAGGGTCATCGTAGCCCAGAGTACGCACAG,3.25,5.57,4.42,3.46,6.57,3.69,1.34,3.87
CAGCCTAGGTCAGTGCCAGTATAGGAGGAACGTT,2.5,2.55,3.53,0.655,0.856,1.44,0.501,-0.0639
GCTCACGGGTCAAAGGTTATAGCATGAATAGAAT,3.32,6.64,4.64,2.36,9.1,3.78,-0.0294,1.19
CAAACTAGGTCAAGCTCAAAGTCGGTTTGTGCCA,3.34,4.06,4.98,1.53,2.55,3.2,1.34,0.374
CCGACTGGGACAAGGTTACCATAACGCACAGCCA,0.97,0.731,0.756,-0.018,1.19,1.61,1.08,-0.0253
CCTACTGGGCCAAGGTCATTGGTCAGTCAAAGCA,3.51,3.85,3.86,0.988,3.73,3.48,2.62,3.41
TCGAGTAGGTTACCAATTGGGCATTCAGCTTTCT,-0.00589,0.186,-0.124,0.484,0.205,-0.0916,-0.446,-0.653
CTCGAAAGTTCGGTTGAGGTGAGTATACGGATAA,1.12,0.738,0.973,1.24,0.161,4.57,1.37,0.742
CAAACTAGGTCAAGGACAGTGAATCTCCGCACGC,3.29,3.69,4.39,1.7,2.79,3.27,2.33,0.901
CAAACTAGGTCACGAAAGGTCAAAGGCGAATGAC,5.95,8.09,8.64,1.99,8.7,5.15,2.55,3.38
